{"source": "the supplement of paper PMC11001985", "note": "A number with no mark means an inactive call.", "data": [{"compound": "C#CCNC(=O)CCSSCCC(=O)NCCc1ccc(C=O)c(C=O)c1", "assay": "lysine labeling ratio R10:1 (500 µM / 50 µM probe), SILAC-ABPP in living cells; higher = lower intrinsic lysine reactivity toward the probe, active = 2 or less", "settings": "HeLa; probe concentrations 500 vs 50 µM", "how_it_was_run": "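For each lysine, R is the median over forward and reverse replicates of the filtered median MS1 peptide ratio of high probe to low probe. The probe, an alkyne-tagged, disulfide-linked lysine probe, was given at 500 µM or 50 µM to living SILAC light and heavy HeLa cells in PBS at room temperature, with label swaps. Values are capped at 20.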", "values": [{"target": "SEMA3C (lysine site: K731) (UniProt Q99985)", "sequence (Q99985 whole entry)": "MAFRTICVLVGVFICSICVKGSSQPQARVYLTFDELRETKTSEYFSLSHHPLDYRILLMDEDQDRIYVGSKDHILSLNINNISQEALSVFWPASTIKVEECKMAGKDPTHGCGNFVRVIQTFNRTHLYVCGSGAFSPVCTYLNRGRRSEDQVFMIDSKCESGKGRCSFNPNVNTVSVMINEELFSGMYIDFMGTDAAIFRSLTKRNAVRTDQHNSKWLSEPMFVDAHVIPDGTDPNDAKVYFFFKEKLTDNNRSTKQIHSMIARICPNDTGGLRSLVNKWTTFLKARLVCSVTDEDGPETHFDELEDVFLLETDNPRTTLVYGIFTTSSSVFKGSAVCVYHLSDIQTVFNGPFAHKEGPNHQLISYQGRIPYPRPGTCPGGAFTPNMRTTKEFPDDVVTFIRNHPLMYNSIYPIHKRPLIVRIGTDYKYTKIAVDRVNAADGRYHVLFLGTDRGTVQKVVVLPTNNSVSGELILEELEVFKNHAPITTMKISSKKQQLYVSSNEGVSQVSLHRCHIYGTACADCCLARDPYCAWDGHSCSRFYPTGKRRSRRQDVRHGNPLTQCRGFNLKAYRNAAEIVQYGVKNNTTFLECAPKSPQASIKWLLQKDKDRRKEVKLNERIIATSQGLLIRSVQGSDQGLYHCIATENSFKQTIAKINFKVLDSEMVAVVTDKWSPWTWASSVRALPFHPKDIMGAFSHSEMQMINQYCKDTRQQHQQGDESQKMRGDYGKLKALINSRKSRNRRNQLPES", "lysine labeling ratio R10:1": "0.505 (active)"}, {"target": "UniProt O60462 (lysine site: K499)", "lysine labeling ratio R10:1": "1.47 (active)"}, {"target": "CELSR2 (lysine site: K1846) (UniProt Q9HCU4)", "lysine labeling ratio R10:1": 3.09}, {"target": "HSPG2 (lysine site: K3155) (UniProt P98160)", "lysine labeling ratio R10:1": "1.37 (active)"}, {"target": "DDX5 (lysine site: K523) (UniProt P17844)", "sequence (P17844 whole entry)": "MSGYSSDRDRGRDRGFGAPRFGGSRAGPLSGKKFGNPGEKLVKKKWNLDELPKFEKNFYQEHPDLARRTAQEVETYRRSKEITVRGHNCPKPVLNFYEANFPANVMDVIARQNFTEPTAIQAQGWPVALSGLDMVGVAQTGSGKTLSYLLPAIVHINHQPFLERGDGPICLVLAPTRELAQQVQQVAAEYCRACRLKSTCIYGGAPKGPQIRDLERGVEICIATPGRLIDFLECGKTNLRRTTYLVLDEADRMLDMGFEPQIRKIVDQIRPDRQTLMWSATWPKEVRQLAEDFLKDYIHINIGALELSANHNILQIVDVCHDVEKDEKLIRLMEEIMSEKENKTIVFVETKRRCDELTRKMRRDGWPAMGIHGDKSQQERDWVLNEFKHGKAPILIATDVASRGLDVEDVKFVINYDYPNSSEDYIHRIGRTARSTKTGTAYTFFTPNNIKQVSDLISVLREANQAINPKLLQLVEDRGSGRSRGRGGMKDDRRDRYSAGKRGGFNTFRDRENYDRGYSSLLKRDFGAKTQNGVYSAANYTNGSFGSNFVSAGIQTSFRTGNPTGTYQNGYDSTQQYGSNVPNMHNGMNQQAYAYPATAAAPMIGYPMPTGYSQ", "lysine labeling ratio R10:1": 4.4}, {"target": "EPCAM (lysine site: K160) (UniProt P16422)", "lysine labeling ratio R10:1": 2.33}, {"target": "HSP90B1 (lysine site: K547) (UniProt P14625)", "lysine labeling ratio R10:1": 3.04}, {"target": "UniProt Q9UHN6 (lysine site: K887)", "lysine labeling ratio R10:1": "1.21 (active)"}, {"target": "SPTAN1 (lysine site: K1274) (UniProt Q13813)", "lysine labeling ratio R10:1": 3.51}, {"target": "SLC9A3R1 (lysine site: K227) (UniProt O14745)", "lysine labeling ratio R10:1": 3.96}, {"target": "CTTN (lysine site: K87) (UniProt Q14247)", "sequence (Q14247 whole entry)": "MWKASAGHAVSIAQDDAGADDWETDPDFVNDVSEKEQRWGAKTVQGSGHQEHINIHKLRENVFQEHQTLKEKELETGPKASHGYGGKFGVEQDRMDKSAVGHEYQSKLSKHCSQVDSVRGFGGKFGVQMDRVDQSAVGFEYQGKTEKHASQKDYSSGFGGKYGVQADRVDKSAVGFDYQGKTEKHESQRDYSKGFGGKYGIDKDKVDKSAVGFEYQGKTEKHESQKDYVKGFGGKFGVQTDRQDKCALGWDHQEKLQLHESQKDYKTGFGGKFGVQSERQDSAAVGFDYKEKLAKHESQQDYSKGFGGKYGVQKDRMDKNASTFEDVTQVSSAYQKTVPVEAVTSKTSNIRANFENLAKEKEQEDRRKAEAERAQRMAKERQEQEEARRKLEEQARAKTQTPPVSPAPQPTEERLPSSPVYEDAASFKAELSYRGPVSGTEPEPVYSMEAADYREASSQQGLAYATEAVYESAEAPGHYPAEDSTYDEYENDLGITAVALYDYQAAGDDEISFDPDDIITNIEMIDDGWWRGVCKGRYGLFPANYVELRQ", "lysine labeling ratio R10:1": 2.06}, {"target": "DDX5 (lysine site: K391) (UniProt P17844)", "lysine labeling ratio R10:1": 10.4}, {"target": "CD99L2 (lysine site: K86) (UniProt Q8TCZ2)", "sequence (Q8TCZ2 whole entry)": "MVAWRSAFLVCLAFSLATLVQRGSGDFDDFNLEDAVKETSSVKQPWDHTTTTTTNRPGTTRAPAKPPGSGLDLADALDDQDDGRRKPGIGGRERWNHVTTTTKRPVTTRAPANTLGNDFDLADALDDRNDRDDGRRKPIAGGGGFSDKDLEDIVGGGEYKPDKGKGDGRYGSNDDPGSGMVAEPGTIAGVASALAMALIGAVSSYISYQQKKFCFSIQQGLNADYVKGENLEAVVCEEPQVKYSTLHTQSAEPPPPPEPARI", "lysine labeling ratio R10:1": 3.94}, {"target": "UniProt Q99623 (lysine site: K147)", "lysine labeling ratio R10:1": 3.43}, {"target": "NUMA1 (lysine site: K284) (UniProt Q14980)", "sequence (Q14980 whole entry)": "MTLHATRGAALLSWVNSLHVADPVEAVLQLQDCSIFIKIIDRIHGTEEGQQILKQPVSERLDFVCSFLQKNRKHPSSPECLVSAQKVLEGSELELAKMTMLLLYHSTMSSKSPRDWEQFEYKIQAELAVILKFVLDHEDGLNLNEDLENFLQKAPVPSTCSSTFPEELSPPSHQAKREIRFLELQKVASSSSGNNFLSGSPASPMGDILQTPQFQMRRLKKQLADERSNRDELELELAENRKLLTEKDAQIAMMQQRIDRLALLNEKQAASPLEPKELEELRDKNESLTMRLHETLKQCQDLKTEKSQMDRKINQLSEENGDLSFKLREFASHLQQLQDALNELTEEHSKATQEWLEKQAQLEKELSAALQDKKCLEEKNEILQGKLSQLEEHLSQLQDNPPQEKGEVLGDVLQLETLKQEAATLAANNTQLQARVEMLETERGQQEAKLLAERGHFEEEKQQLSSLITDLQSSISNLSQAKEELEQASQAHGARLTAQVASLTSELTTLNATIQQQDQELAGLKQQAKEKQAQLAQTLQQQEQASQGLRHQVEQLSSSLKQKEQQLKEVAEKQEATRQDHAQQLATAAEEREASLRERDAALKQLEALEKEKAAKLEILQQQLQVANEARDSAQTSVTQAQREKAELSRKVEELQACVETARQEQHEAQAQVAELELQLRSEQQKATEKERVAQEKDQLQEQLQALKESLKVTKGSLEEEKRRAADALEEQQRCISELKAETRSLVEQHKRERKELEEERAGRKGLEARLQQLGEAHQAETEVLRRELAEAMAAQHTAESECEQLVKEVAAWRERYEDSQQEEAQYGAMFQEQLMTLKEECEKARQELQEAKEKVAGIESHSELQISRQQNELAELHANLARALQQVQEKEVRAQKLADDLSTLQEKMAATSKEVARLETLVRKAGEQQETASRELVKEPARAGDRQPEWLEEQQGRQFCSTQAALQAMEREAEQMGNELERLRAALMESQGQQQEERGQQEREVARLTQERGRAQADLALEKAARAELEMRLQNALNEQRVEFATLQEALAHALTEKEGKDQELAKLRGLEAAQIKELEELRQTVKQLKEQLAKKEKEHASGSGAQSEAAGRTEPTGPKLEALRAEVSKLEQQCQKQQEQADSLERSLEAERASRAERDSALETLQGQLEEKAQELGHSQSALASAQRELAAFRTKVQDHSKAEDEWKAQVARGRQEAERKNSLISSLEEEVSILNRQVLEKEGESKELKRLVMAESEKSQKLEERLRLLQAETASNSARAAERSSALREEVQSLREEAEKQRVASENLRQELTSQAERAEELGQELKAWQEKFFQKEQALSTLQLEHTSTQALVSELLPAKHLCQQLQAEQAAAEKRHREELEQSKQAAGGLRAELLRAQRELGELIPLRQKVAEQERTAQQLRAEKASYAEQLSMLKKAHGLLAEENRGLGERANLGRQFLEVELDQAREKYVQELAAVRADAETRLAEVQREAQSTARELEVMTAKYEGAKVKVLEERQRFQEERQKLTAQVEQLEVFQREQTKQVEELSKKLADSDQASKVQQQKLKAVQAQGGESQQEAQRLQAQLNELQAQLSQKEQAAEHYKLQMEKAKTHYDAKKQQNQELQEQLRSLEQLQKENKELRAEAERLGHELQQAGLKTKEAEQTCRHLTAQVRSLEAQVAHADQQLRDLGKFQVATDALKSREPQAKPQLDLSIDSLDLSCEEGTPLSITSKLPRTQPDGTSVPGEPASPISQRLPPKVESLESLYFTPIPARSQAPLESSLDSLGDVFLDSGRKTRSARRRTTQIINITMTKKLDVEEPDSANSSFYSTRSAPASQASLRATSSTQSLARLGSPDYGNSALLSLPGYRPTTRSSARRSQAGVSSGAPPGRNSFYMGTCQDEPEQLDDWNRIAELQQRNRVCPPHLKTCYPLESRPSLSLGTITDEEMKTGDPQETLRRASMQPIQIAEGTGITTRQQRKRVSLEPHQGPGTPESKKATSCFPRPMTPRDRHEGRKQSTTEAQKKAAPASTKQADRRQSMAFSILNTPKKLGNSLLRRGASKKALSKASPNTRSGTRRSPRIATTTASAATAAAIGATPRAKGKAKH", "lysine labeling ratio R10:1": "2 (active)"}, {"target": "TCP1 (lysine site: K400) (UniProt P17987)", "sequence (P17987 whole entry)": "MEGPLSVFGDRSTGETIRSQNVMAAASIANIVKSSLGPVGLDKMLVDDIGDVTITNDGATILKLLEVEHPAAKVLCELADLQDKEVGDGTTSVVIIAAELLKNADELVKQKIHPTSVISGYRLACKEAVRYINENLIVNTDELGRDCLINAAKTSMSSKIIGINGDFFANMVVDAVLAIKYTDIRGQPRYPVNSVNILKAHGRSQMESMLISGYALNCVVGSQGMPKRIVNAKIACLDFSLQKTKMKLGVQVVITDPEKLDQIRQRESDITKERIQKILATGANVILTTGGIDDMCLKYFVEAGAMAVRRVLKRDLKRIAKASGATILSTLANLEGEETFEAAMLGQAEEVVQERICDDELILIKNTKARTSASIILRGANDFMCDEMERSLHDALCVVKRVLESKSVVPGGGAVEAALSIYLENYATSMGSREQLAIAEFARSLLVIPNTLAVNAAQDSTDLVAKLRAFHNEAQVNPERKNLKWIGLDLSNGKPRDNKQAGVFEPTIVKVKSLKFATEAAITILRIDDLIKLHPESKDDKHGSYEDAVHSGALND", "lysine labeling ratio R10:1": 2.68}, {"target": "XRCC5 (lysine site: K648) (UniProt P13010)", "lysine labeling ratio R10:1": "1.9 (active)"}]}]}
